The record followed here is PubChem BioAssay (NCATS).

In test [1] the target is Voltage-gated inwardly rectifying potassium channel KCNH2 (Homo sapiens) (UniProt Q12809). Put plainly: qHTS Assay for Small Molecule Inhibitors of the Human hERG Channel Activity (AID 588834).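 Note: lower thallium flux fluorescence means stronger hERG block; nearly all actives have a fitted effect of over 50% in size.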 Note: potency is the fitted concentration of half-maximal effect. The settings on record: U2OS BacMam hERG, FluxOR thallium flux fluorescence; series mostly up to 46.1 µM. Summed up: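 Thallium serves as surrogate for K+ influx through BacMam-delivered hERG in U2OS cells. Compounds are added for about 10 minutes after dye loading; stimulation buffer then starts flux, monitored kinetically on FDSS.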
Chain of Voltage-gated inwardly rectifying potassium channel KCNH2 (Homo sapiens) (Q12809 whole entry, looked up): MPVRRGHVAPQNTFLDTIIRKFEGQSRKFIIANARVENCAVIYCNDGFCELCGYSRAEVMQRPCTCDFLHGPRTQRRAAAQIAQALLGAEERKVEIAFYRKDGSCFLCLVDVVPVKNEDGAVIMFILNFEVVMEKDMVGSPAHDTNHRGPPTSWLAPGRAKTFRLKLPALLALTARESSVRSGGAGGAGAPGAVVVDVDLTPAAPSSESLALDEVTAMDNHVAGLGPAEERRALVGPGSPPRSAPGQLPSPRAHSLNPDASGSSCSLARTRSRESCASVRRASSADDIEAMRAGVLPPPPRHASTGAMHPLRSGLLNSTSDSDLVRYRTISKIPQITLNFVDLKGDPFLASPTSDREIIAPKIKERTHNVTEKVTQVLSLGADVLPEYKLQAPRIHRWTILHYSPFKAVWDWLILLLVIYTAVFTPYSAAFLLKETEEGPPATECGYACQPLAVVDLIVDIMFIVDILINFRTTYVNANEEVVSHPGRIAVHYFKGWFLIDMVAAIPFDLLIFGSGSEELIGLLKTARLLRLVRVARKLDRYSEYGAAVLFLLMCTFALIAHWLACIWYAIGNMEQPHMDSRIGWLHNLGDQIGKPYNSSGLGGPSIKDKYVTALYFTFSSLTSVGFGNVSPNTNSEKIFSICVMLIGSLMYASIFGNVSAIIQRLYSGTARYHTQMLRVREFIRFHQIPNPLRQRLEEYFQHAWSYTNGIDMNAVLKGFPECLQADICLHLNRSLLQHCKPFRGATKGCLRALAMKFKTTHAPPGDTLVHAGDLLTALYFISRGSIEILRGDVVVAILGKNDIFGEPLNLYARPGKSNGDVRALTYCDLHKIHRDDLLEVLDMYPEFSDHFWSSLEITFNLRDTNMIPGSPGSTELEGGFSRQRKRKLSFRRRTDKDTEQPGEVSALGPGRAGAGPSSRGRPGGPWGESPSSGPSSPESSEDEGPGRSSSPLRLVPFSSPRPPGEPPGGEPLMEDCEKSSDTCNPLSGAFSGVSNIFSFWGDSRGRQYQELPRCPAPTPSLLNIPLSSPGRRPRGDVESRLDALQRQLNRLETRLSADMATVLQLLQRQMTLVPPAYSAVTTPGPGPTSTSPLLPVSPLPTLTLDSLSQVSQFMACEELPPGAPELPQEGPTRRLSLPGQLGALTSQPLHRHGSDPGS

For test [2], the target named is Luciferin 4-monooxygenase (Photinus pyralis) (UniProt P08659). Put plainly: Biochemical firefly luciferase enzyme assay for NPC (AID 624030). Note: nearly all actives have a fitted effect of over 70% in size. Note: potency is the fitted concentration of half-maximal effect. The settings on record: purified P. pyralis luciferase, luminescence, 5 min; series mostly up to 58.6 µM. Summed up: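 Direct inhibition of firefly luciferase enzyme (10 nM final, 50 mM Tris Acetate) assessed by luminescence within 5 minutes. Percent activity scaled between DMSO and PTC124 positive control, with concentration-effect curves classified by fit quality and response.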
Chain of Luciferin 4-monooxygenase (Photinus pyralis) (P08659 whole entry, looked up): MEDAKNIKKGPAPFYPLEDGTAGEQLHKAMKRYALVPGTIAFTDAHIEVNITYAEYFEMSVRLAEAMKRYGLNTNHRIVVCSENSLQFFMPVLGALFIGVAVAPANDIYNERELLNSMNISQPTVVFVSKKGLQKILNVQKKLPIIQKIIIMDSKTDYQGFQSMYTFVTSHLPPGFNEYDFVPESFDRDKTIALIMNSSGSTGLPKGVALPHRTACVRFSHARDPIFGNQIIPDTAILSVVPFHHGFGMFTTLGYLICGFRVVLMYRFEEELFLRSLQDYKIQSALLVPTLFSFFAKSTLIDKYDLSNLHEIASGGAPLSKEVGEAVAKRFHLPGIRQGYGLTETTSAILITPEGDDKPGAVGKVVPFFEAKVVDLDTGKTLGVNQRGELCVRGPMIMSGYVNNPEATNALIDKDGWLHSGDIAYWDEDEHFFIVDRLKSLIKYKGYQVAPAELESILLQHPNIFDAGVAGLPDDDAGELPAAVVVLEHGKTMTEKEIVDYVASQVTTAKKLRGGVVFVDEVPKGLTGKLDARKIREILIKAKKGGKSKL

Test [3] can be described thus: S16 Schwann cell viability assay (CellTiter-Glo assay) (AID 624031). Note: nearly all actives have a fitted effect of over 70% in size. Note: potency is the fitted concentration of half-maximal effect. The settings on record: S16 rat Schwann cells viability, 24 h; series mostly up to 57.5 µM. Summed up: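 CellTiter-Glo ATP luminescence counter-screen in untransfected S16 rat Schwann cells, 24h compound exposure at 37 degree Celsius after overnight seeding (500-750 cells/well); response scaled between cell-free wells and DMSO (0% activity), curves classed by r2 and magnitude.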

Test [4] is described as follows: S16 Schwann cell PMP22 intronic element firefly luciferase assay (AID 624032). Note: nearly all actives have a fitted effect of over 30% in size. Note: potency is the fitted concentration of half-maximal effect. Particulars: S16 rat Schwann cells, PMP22 element FLuc, 24 h; series mostly up to 57.5 µM. In a few lines:
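Luciferase reporter of PMP22 intronic-element expression in stably transfected S16 rat Schwann cells, read by ONE-Glo luminescence after 24 h compound exposure at 37 C. Activity scaled between DMSO (0%) and positive-control PTC124; concentration-effect curves quality-classified.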

The nature of test [5]: S16 Schwann cell PMP22 intronic element beta-lactamase assay (AID 624044; calls by dose curve;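 note: 0% = DMSO and -100% = potassium clavulanate positive control; nearly all actives have a fitted effect of over 15% in size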). Particulars: S16 rat Schwann cells, PMP22 element beta-lactamase FRET, 24 h; ratio activity, negative = inhibition: at 38.3 µM (top of the series) unless noted. Summed up: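 Beta-lactamase reporter under a PMP22 intronic regulatory element in stable S16 rat Schwann cells; 24 h compound exposure. 460 nm blue signal normalized between DMSO (0%) and potassium clavulanate, with 535 nm FRET tracking viability; curves classed by r2 and response.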

Results filed as inconclusive are left out. Values without a mark were called inactive. Calls of active or inactive are those of the source. Unless noted, calls come from the whole dose curve; as a rule, active = well fitted curve in the direction sought with a large enough effect; inconclusive = small, poorly fitted or top-dose-only effect, or another doubt; inactive = no such curve, though single readings can be large; an effect the other way counts as inactive or inconclusive.

With `CC1CC(O)CC(C)(C)C1` (stereo unspecified), the Potency entry in test [1], in test [2], in test [3] and in test [4] was “inactive” throughout.

`CN=C1C=CC(=C(c2ccc(N(C)C)cc2)c2ccc(N(C)C)cc2)C=C1`: the Potency in test [1] is 4.47 µM (active); in test [2], 14.4 µM (active); in test [3], 10.2 µM (active); in test [4] it was 14.4 µM (active).

Regarding `COC(=O)CCC[N+](C)(C)C`, the Potency entry in test [1], in test [2], in test [3] and in test [4] was “inactive” throughout.

`CO/N=C(\C(=O)N[C@@H]1C(=O)N2C(C(=O)[O-])=C(C[n+]3cccc4c3CCC4)CS[C@H]12)c1csc(N)n1`: the Potency result in test [1], in test [2], in test [3] and in test [4] was “inactive” each time.

`O=P(O)(O)CP(=O)(O)O`: the Potency result in test [1], in test [2], in test [3] and in test [4] was “inactive” in each case.

Regarding `O=C(O)c1ccc(OCCn2ccnc2)cc1`, the Potency result in test [1], in test [2], in test [3] and in test [4] was “inactive” throughout.

In the case of `CCCCC[C@H](O)/C=C/[C@@H]1[C@H]2C/C(=C/CCCC(=O)O)O[C@H]2C[C@H]1O`, the Potency result in test [1], in test [2], in test [3] and in test [4] was “inactive” in each case.

Turning to `Cc1ccc(C(C)(C)c2ccc(C)cc2)cc1`, the Potency entry in test [1], in test [2], in test [3] and in test [4] was “inactive” each time.

Regarding `CC(C)c1ncc([N+](=O)[O-])n1C`, the Potency entry in test [1], in test [2], in test [3] and in test [4] was “inactive” each time.

As for `CN1c2c(nc(N)[nH]c2=O)NCC1CNc1ccc(C(=O)NC(CCC(=O)O)C(=O)O)cc1` (stereo unspecified), the Potency result in test [1], in test [2], in test [3] and in test [4] was “inactive” in each case.

Regarding `C[Se]CC[C@H](N)C(=O)O`, the Potency result in test [1], in test [2], in test [3] and in test [4] was “inactive” throughout.

Turning to `CCOc1ccc(S(=O)(=O)O)c2cccnc12`, the Potency entry in test [1], in test [2], in test [3] and in test [4] was “inactive” in each case.

`O=C(O)COc1ccccc1/C=N/NC(=O)c1ccncc1`: the Potency result in test [1], in test [2], in test [3] and in test [4] was “inactive” each time.

Consider `CC1(O)CCC(C(C)(C)O)CC1` (stereo unspecified), for which the Potency result in test [1], in test [2], in test [3] and in test [4] was “inactive” throughout.

For `CC(/C=C/C=C(\C)C(=O)O[C@@H]1O[C@H](CO[C@@H]2O[C@H](CO)[C@@H](O)[C@H](O)[C@H]2O)[C@@H](O)[C@H](O)[C@H]1O)=C\C=C\C=C(C)\C=C\C=C(/C)C(=O)O[C@@H]1O[C@H](CO[C@@H]2O[C@H](CO)[C@@H](O)[C@H](O)[C@H]2O)[C@@H](O)[C@H](O)[C@H]1O`, the Potency entry in test [1], in test [2], in test [3] and in test [4] was “inactive” throughout. Also, in test [5], the ratio activity, negative = inhibition is 3.54%.

With `COC1=C(OC)C(=O)C(C/C=C(\C)CC/C=C(\C)CC/C=C(\C)CC/C=C(\C)CC/C=C(\C)CC/C=C(\C)CC/C=C(\C)CC/C=C(\C)CC/C=C(\C)CCC=C(C)C)=C(C)C1=O`, the Potency entry in test [1], in test [2] and in test [3] was “inactive” throughout. Moreover, the Potency in test [4] is 0.642 µM (active). Further, in test [5], the ratio activity, negative = inhibition is 0.236%.

For `CC[C@H]1OC(=O)[C@H](C)[C@@H](O[C@H]2C[C@@](C)(OC)[C@@H](O)[C@H](C)O2)C(C)[C@@H](O[C@@H]2O[C@H](C)C[C@H](N(C)C)[C@@H]2O)[C@](C)(OC)C[C@@H](C)C(=O)[C@H](C)[C@@H](O)[C@]1(C)O` (stereo partly specified), the Potency entry in test [1], in test [2], in test [3] and in test [4] was “inactive” each time. In addition, in test [5], the ratio activity, negative = inhibition is 4.6%.

`CC(C)c1nc(N(C)S(C)(=O)=O)nc(-c2ccc(F)cc2)c1/C=C/C(O)CC(O)CC(=O)O` (stereo unspecified): the Potency in test [1] is 14.1 µM (active). The Potency result in test [2], in test [3] and in test [4] was “inactive” in each case. Also, the ratio activity, negative = inhibition in test [5] was 3.3%.

Consider `CS(=O)(=O)OCC(O)C(O)COS(C)(=O)=O` (stereo unspecified), for which the Potency entry in test [1], in test [2], in test [3] and in test [4] was “inactive” throughout. Moreover, the ratio activity, negative = inhibition in test [5] is 2.66%.

In the case of `CC(C)C1=CC2=CC[C@@H]3[C@](C)(CCC[C@@]3(C)C(=O)O)[C@H]2CC1`, the Potency result in test [1], in test [2], in test [3] and in test [4] was “inactive” throughout. Further, in test [5], the ratio activity, negative = inhibition is -5.72%.

For the compound `C=CC(C)(O)CC/C=C(\C)CCC=C(C)C` (stereo unspecified), the Potency result in test [1], in test [2], in test [3] and in test [4] was “inactive” throughout. For the same compound, in test [5], the ratio activity, negative = inhibition was -13.1% (active).

Turning to `O=C(O)[C@H]1C(=CCO)O[C@H]2CC(=O)N12`, the Potency entry in test [1], in test [2], in test [3] and in test [4] was “inactive” in each case. In addition, the ratio activity, negative = inhibition in test [5] was -34.7%.

Take `NC(N)=NCC1COc2ccccc2O1` (stereo unspecified): the Potency result in test [1], in test [2], in test [3] and in test [4] was “inactive” in each case. Also, the ratio activity, negative = inhibition in test [5] was 2.65%.

Regarding `O=C1NCCN1c1ncc([N+](=O)[O-])s1`, the Potency entry in test [1], in test [2], in test [3] and in test [4] was “inactive” each time. The ratio activity, negative = inhibition in test [5] is 1.39% [at 17.1 µM].

In the case of `CCCCC/C=C\C/C=C\C/C=C\CCCCC(=O)O`, the Potency entry in test [1], in test [2], in test [3] and in test [4] was “inactive” each time. The ratio activity, negative = inhibition in test [5] is -14.4%.

`CC(C)NCC(O)COc1ccccc1-n1cccc1` (stereo unspecified): the Potency in test [1] is 14.1 µM (active). In addition, the Potency entry in test [2], in test [3] and in test [4] was “inactive” each time. In addition, the ratio activity, negative = inhibition in test [5] was -5.07%.

`CSCCC(N)C(=O)O` (stereo unspecified): the Potency entry in test [1], in test [2], in test [3] and in test [4] was “inactive” in each case. Moreover, the ratio activity, negative = inhibition in test [5] is 5.55%.

For `CCC(C(=O)NC(N)=O)c1ccccc1` (stereo unspecified), the Potency result in test [1], in test [2], in test [3] and in test [4] was “inactive” in each case. Moreover, in test [5], the ratio activity, negative = inhibition is 8.54%.

For the compound `O=C1CCC(c2ccccc2)(C2CCN(Cc3ccccc3)CC2)C(=O)N1` (stereo unspecified), the Potency in test [1] was 14.1 µM (active). Also, the Potency entry in test [2], in test [3] and in test [4] was “inactive” each time. The ratio activity, negative = inhibition in test [5] was 1.84%.

For the compound `CC(=O)[O][Al][O]C(C)=O`, the Potency result in test [1], in test [2], in test [3] and in test [4] was “inactive” throughout. Also, the ratio activity, negative = inhibition in test [5] was 0.413%.

Turning to `O=C(O)Cc1nn(Cc2ccc(Br)cc2F)c(=O)c2ccccc12`, the Potency result in test [1], in test [2], in test [3] and in test [4] was “inactive” in each case. Further, the ratio activity, negative = inhibition in test [5] is 3.04%.

Consider `Cc1cc(=O)c(C(=O)N[C@@H](C(=O)N[C@@H]2C(=O)N3C(C(=O)O)=C(CSc4nnnn4C)CS[C@H]23)c2ccc(O)cc2)c[nH]1`, for which the Potency result in test [1], in test [2], in test [3] and in test [4] was “inactive” each time. In test [5], the ratio activity, negative = inhibition was 0.254%.
